PubChem BioAssay (NCI)
Compounds without any hit were thinned out: in the full panel of roughly 83,000, 20% have a hit.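 The test compound was applied at a single concentration to cells in 96-well plates for 48 hours, and percent growth was recorded.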 Values without a mark were called inactive. The source made the active and inactive calls. Rule for the calls: active = growth percent below 10; inactive = the rest.

Columns and labels:
Test in all cases: NCI-60 one-dose screen, 48 h (100 = growth as untreated, 0 = no growth, -100 = all killed)
Details in all cases: 10 µM unless noted
DU-145 prostate = tested on: DU-145 prostate
K-562 leukemia = tested on: K-562 leukemia
MALME-3M melanoma = tested on: MALME-3M melanoma
MDA-MB-231 breast = tested on: MDA-MB-231 breast
RXF 393 renal = tested on: RXF 393 renal
SF-268 CNS = tested on: SF-268 CNS
SF-295 CNS = tested on: SF-295 CNS
SF-539 CNS = tested on: SF-539 CNS
UACC-257 melanoma = tested on: UACC-257 melanoma
M14 melanoma = tested on: M14 melanoma
HCT-15 colon = tested on: HCT-15 colon
HT29 colon = tested on: HT29 colon
SNB-75 CNS = tested on: SNB-75 CNS
SNB-19 CNS = tested on: SNB-19 CNS
U251 CNS = tested on: U251 CNS
PC-3 prostate = tested on: PC-3 prostate
SK-MEL-5 melanoma = tested on: SK-MEL-5 melanoma
UACC-62 melanoma = tested on: UACC-62 melanoma
LOX IMVI melanoma = tested on: LOX IMVI melanoma
SK-MEL-28 melanoma = tested on: SK-MEL-28 melanoma

Structure (SMILES)	growth (DU-145 prostate)	growth (K-562 leukemia)	growth (MALME-3M melanoma)	growth (MDA-MB-231 breast)	growth (RXF 393 renal)	growth (SF-268 CNS)	growth (SF-295 CNS)	growth (SF-539 CNS)	growth (UACC-257 melanoma)	growth (M14 melanoma)	growth (HCT-15 colon)	growth (HT29 colon)	growth (SNB-75 CNS)	growth (SNB-19 CNS) [%]	growth (U251 CNS)	growth (PC-3 prostate)	growth (SK-MEL-5 melanoma)	growth (UACC-62 melanoma)	growth (LOX IMVI melanoma)	growth (SK-MEL-28 melanoma)
Cc1c(C(=O)OC(=NC2CCCCC2)NC2CCCCC2)sc2c1c(=O)nc1c(C#N)n[nH]n12	110%	82.7%	113%	113%	99.2%	106%	109%	104%	102%	103%	114%	96.2%	89.9%	109	107%	118%	110%	106%	94.8%	100%
COc1cc(N2C(=O)c3nccnc3C2=O)cc(OC)c1OC	115%	98.1%	96%	93.1%	126%	111%	110%	119%	105%	91.8%	104%	99.8%	103%	106	97.5%	98.7%	111%	114%	106%	108%
COC(=O)[C@]12CC[C@@H](C)[C@H](C)[C@@H]1C1=CC[C@@H]3[C@@]4(C)C(C=O)=C[C@@](C)(CO)[C@@H]4[C@H](O)C[C@@]3(C)[C@]1(C)CC2	-30% (active)	6.68% (active)	-70.7% (active)	-47.6% (active)	-82% (active)	-0.0873% (active)	-15.6% (active)	-44% (active)	-48.4% (active)	-51.5% (active)	-68.1% (active)	-37.7% (active)	3.2% (active)	24.4	-19% (active)	-0.105% (active)	-85.7% (active)	-34.5% (active)	-97.9% (active)	-34.5% (active)
O=C1/C(=C\c2c[nH]c3ccccc23)c2ccccc2N1c1c(Cl)cccc1Cl	14.5%	-0.66% (active)	-16.8% (active)	-2.7% (active)	-43.5% (active)	23.7%	-47.9% (active)	-59.9% (active)	23.6%	-86.3% (active)	5.59% (active)	-29.6% (active)	39.2%	37	-34% (active)	2.68% (active)	-39.2% (active)	-58.6% (active)	-100% (active)	-30.6% (active)
CCCc1cc2c(=O)c(C(=O)OC)c[nH]c2cc1N(CC)CC	112%	96.2%	95.4%	108%	29.3%	102%	85.2%	97.6%	136%	110%	95.9%	110%	104%	99.1	104%	79.6%	91.5%	83%	108%	112%
CC(C)Sc1nc(NNC(N)=S)c(C#N)c(-c2ccc(F)cc2)n1	110%	92.5%	117%	98%	101%	101%	93.7%	91.7%	101%	104%	95.9%	115%	62.6%	97	95%	102%	93.3%	91.1%	98.6%	113%
O=S(=O)(NCCCNc1cc(-c2c(-c3cccc(O)c3)nc3sccn23)ccn1)c1cccc(Cl)c1	55.9%	25.4%	48.2%	73.6%	41.1%	44.3%	49.3%	77.4%	68.4%	41.7%	28.4%	50.2%	14.2%	67.3	53.4%	24.6%	31.1%	40.3%	29.6%	60.7%
COc1cccc(-c2nn(-c3ccccc3)cc2-c2ccnc(NCCNC(=O)c3ccccc3)c2)c1	74.5%	38.2%	95.7%	55.3%	79.9%	78.3%	62.1%	96.9%	49.7%	55.3%	50.5%	15.9%	71.1%	72.3	47.9%	37.7%	34.5%	57.2%	68.7%	88.3%
O=C(NCCNc1cc(-c2cn(-c3ccccc3)nc2-c2cccc(O)c2)ccn1)Nc1ccccc1	92.8%	35.4%	92.3%	57.1%	89.5%	81.3%	75.8%	89.5%	58.7%	72.2%	62.7%	27.3%	66.2%	82.4	56.4%	45.7%	63.9%	70%	82.5%	103%
COc1ccc(NC(=O)c2nc(-c3cc(OC)c(OC)c(OC)c3)n(-c3cccc4ccccc34)n2)cc1OC	70.4%	35.4%	52.8%	27%	66.1%	58.6%	52.6%	35%	57.5%	48%	14.5%	30%	24.4%	52.3	52.4%	39.8%	32.4%	31%	25.2%	55.4%
Cc1cc(NCCCCNc2ccnc3cc(Cl)ccc23)nc(Nc2ccc(C(=O)N3CCCCC3)cc2)n1	21.8%	-46.2% (active)	-76.3% (active)	-41.1% (active)	-74.4% (active)	-38.3% (active)	-60.3% (active)	-79.6% (active)	-67.5% (active)	-85% (active)	-31.6% (active)	-25.4% (active)	-73.4% (active)	25.1	-36.3% (active)	12.2%	-96.5% (active)	-57.8% (active)	-78.3% (active)	-76.5% (active)
COc1ccc(-c2nc(SC(C)C)nc(NNC(N)=S)c2C#N)cc1	77.7%	16.9%	51.7%	43.3%	63.7%	62.5%	55.2%	50.1%	82.7%	53.8%	23.6%	85%	32.3%	38	52.8%	55.6%	28.9%	22.2%	40.2%	58.7%
O=c1cc(-c2ccc(Cl)cc2)[nH]c2ccccc12	97.4%	33%	84.7%	81.6%	76.4%	86.1%	84.1%	94.5%	73.3%	71.8%	59.1%	86.3%	85.3%	91.5	80%	75.7%	59.1%	67.8%	71.4%	78.1%
CN(C)CC1=NC2SC=C(c3ccccc3)C2C(=O)N1CC#N (stereo not given)	111%	60%	83.1%	92%	81.3%	109%	99.2%	101%	108%	105%	105%	101%	87.6%	108	104%	71.4%	107%	87.3%	99.7%	119%
COc1cc(/C=C/C(=O)c2ccc(Nc3nc(Nc4ccc(F)cc4)nc(Nc4ccc(Cl)cc4)n3)cc2)cc(OC)c1OC	68.5%	35.8%	56.2%	62.6%	-31.1% (active)	74.8%	369%	67.7%	102%	65.6%	55%	3.82% (active)	0.259% (active)	101	27.5%	21.4%	33.5%	56.5%	37.3%	-32.9% (active)
